Consider 29 compounds from ChEMBL document CHEMBL4513141, “CO-ADD screening of NIH (USA) - Clinical Collection” (2021).

Several values for one entry are separate records, joined by “and”; a condition that tells them apart may be missing. Equal entries are not always repeated. Entries with a potency or affinity are not part of this list.

One test has as its system Klebsiella pneumoniae. To be noted: Concentration 20 uM, ASSAY_TEST Inhibition of Bacterial Growth, detection method Absorption (OD600), MEDIA CAMHB, plate type 384well, NBS, CORNING #3640, time 18 hr.
The next test concerns Candida albicans. To be noted: 20 µM.
The subject of another test is Cryptococcus neoformans. To be noted: Concentration 20 uM, ASSAY_TEST Inhibition of Fungal Growth, detection method Resazurin, Absorption (OD600-OD570), plate type 384well, NBS, CORNING #3640. (In general: The colour change of resazurin is a common sign of viable cells or microbes.)

One may read the Inhibition as the relative decrease from the control value, in per cent. Consider `Cc1ncc([N+](=O)[O-])n1CC(C)O` (configuration not stated) [SECNIDAZOLE], for which the results for the Inhibition with Klebsiella pneumoniae, with Candida albicans and in the test with Cryptococcus neoformans were 8.29%, 1.89% and 0.36%, respectively.

Regarding `CN(C)CCOC(c1ccccc1)c1ccccc1.Cl` [DIPHENHYDRAMINE HYDROCHLORIDE], the Inhibition in the test on Klebsiella pneumoniae came to 1.03%; with Candida albicans, 4.49%; in the test with Cryptococcus neoformans it was 4.12%.

On to `CN(C)CCC[C@@]1(c2ccc(F)cc2)OCc2cc(C#N)ccc21.O=C(O)C(=O)O` [ESCITALOPRAM OXALATE], for which the values for the Inhibition with Klebsiella pneumoniae, in the test with Candida albicans and in the test with Cryptococcus neoformans were 13.63%, 3.94% and -10.38%, respectively.

`Nc1ccn([C@@H]2O[C@H](CO)[C@@H](O)[C@@H]2O)c(=O)n1` [CYTARABINE]: the values for the Inhibition with Klebsiella pneumoniae, with Candida albicans and in the test with Cryptococcus neoformans were 5.64%, 2.79% and -8.77%, respectively.

As for `CCCN[C@H]1CCc2nc(N)sc2C1` [PRAMIPEXOLE], the Inhibition is 5.86% in the test on Klebsiella pneumoniae, 5.21% in the test with Candida albicans and -0.71% with Cryptococcus neoformans.

As for `OCCN(CCO)c1nc(N2CCCCC2)c2nc(N(CCO)CCO)nc(N3CCCCC3)c2n1` [DIPYRIDAMOLE], the figures for the Inhibition in the test with Klebsiella pneumoniae, in the test on Candida albicans and in the test with Cryptococcus neoformans were 2.81%, 2.59% and 5.59%, respectively.

In the case of `O=C(NCCN1CCOCC1)c1ccc(Cl)cc1` [MOCLOBEMIDE], the figures for the Inhibition in the test with Klebsiella pneumoniae, with Candida albicans and in the test on Cryptococcus neoformans were 9.06%, 3.1% and -2.98%, respectively.

For `CCN1CCC[C@H]1CNC(=O)c1c(O)c(Cl)cc(Cl)c1OC` [RACLOPRIDE], the Inhibition was 6.89% with Klebsiella pneumoniae, 2.44% in the test on Candida albicans and 1.03% in the test on Cryptococcus neoformans.

As to `COc1ccc(CN2CCN(C(c3ccc(F)cc3)c3ccc(F)cc3)CC2)c(OC)c1OC.Cl.Cl`, the Inhibition in the test with Klebsiella pneumoniae is -0.73%; in the test on Candida albicans, 2.16%; in the test on Cryptococcus neoformans, -36.76%.

As to `COC(=O)[C@H](c1ccccc1Cl)N1CCc2sccc2C1` [CLOPIDOGREL], the figures for the Inhibition in the test on Klebsiella pneumoniae, in the test on Candida albicans and in the test with Cryptococcus neoformans were 14.99%, 2.18% and -8.15%, respectively.

In the case of `COc1ccc2cc(CCC(C)=O)ccc2c1` [NABUMETONE], the Inhibition with Klebsiella pneumoniae is 8.45%; in the test with Candida albicans, 5.24%; in the test with Cryptococcus neoformans, -7.4%.

In the case of `CC1(C)O[C@@H]2C[C@H]3[C@@H]4CCC5=CC(=O)C=C[C@]5(C)[C@@]4(F)[C@@H](O)C[C@]3(C)[C@]2(C(=O)CO)O1` [TRIAMCINOLONE ACETONIDE], the figures for the Inhibition in the test with Klebsiella pneumoniae, in the test with Candida albicans and in the test with Cryptococcus neoformans were 14.59%, 0.96% and -5.82%, respectively.

For the compound `CC(C)Oc1ccc2c(=O)c(-c3ccccc3)coc2c1` [IPRIFLAVONE], the Inhibition in the test on Klebsiella pneumoniae amounted to 12.22%; in the test with Candida albicans, 3.92%; with Cryptococcus neoformans it was 2.68%.

Regarding `C[C@@H]1C[C@H]2[C@@H]3CCC4=CC(=O)C=C[C@]4(C)[C@@]3(F)[C@@H](O)C[C@]2(C)[C@@]1(O)C(=O)CO` [DEXAMETHASONE], the Inhibition with Klebsiella pneumoniae (20 µM) was -0.78% and 2.8%; in the test with Candida albicans it was 1.68% and 4.41%; with Cryptococcus neoformans (20 µM), -1.2% and -1.22%.

Consider `CC1(C)O[C@@H]2[C@@H](CO[C@@]3(COS(N)(=O)=O)OC(C)(C)O[C@@H]23)O1` [TOPIRAMATE], for which the Inhibition is 6.32% with Klebsiella pneumoniae, 2.83% in the test on Candida albicans and -6.94% in the test on Cryptococcus neoformans.

As to `CS(=O)(=O)O.Cc1ccc(NC(=O)c2ccc(CN3CCN(C)CC3)cc2)cc1Nc1nccc(-c2cccnc2)n1` [IMATINIB MESYLATE], the values for the Inhibition in the test with Klebsiella pneumoniae, in the test on Candida albicans and in the test with Cryptococcus neoformans were 14.57%, 2.45% and 9.11%, respectively.

For the compound `CCCCC(=O)O[C@H]1CC[C@H]2[C@@H]3CCc4cc(O)ccc4[C@H]3CC[C@]12C` [ESTRADIOL VALERATE], the Inhibition in the test with Klebsiella pneumoniae was 8.52%; in the test with Candida albicans it was 0.66%; in the test with Cryptococcus neoformans it was 2.38%.

`CC(C)c1nc(CN(C)C(=O)N[C@H](C(=O)N[C@@H](Cc2ccccc2)C[C@H](O)[C@H](Cc2ccccc2)NC(=O)OCc2cncs2)C(C)C)cs1` [RITONAVIR]: the figures for the Inhibition with Klebsiella pneumoniae, in the test on Candida albicans and with Cryptococcus neoformans were 14.84%, 1.82% and -5.87%, respectively.

With `C[C@]12C=CC(=O)C=C1CC[C@@H]1[C@@H]2C(=O)C[C@@]2(C)[C@H]1CC[C@]2(O)C(=O)CO` [PREDNISONE], the Inhibition in the test with Klebsiella pneumoniae was 18.73%; in the test with Candida albicans, 1.91%; in the test with Cryptococcus neoformans, -7.34%.

For the compound `Cc1ccc(O)c([C@H](CCN(C(C)C)C(C)C)c2ccccc2)c1.O=C(O)C(O)C(O)C(=O)O` [TOLTERODINE TARTRATE], the values for the Inhibition with Klebsiella pneumoniae, with Candida albicans and in the test with Cryptococcus neoformans were 6.3%, 4.41% and -7.64%, respectively.

Regarding `CCCCc1nc(Cl)c(CO)n1Cc1ccc(-c2ccccc2-c2nnn[n-]2)cc1.[K+]` [LOSARTAN POTASSIUM], the Inhibition with Klebsiella pneumoniae was 7.23%; with Candida albicans, 5%; in the test with Cryptococcus neoformans, -3.04%.

Take `CC(C)[N+]1(C)C2CCC1CC(OC(=O)C(CO)c1ccccc1)C2.[Br-]` (configuration not stated): the Inhibition in the test with Klebsiella pneumoniae was -0.09%; with Candida albicans, 0.17%; with Cryptococcus neoformans it was -6.11%.

Consider `CCOC(=O)[C@@H](CCc1ccccc1)N[C@@H](C)C(=O)N1CCC[C@H]1C(=O)O.O=C(O)/C=C\C(=O)O`, for which the Inhibition is 10.36% in the test with Klebsiella pneumoniae, 0.69% in the test on Candida albicans and -1.23% in the test on Cryptococcus neoformans.

As for `CN1CCN(c2nc3cc(C(F)(F)F)ccc3n3cccc23)CC1.O=C(O)/C=C\C(=O)O.O=C(O)/C=C\C(=O)O`, the Inhibition was 7.65% in the test with Klebsiella pneumoniae, 3.61% in the test on Candida albicans and 2.72% in the test on Cryptococcus neoformans.

For `N#Cc1ccc(C(c2ccc(C#N)cc2)n2cncn2)cc1` [LETROZOLE], the Inhibition is 9.79% in the test on Klebsiella pneumoniae, 2.89% in the test with Candida albicans and -8.63% in the test on Cryptococcus neoformans.

For the compound `COC(=O)CCc1ccc(OCC(O)CNC(C)C)cc1.Cl` (configuration not stated) [ESMOLOL HYDROCHLORIDE], the Inhibition in the test with Klebsiella pneumoniae is 3.48%; in the test with Candida albicans it was 1.99%; with Cryptococcus neoformans, -7.33%.

As for `O.OC[C@H]1O[C@@H](n2cnc3c(NC4CCCC4)nc(Cl)nc32)[C@@H](O)C1O` (some centres not stated), the Inhibition is 3.81% in the test on Klebsiella pneumoniae, 1.81% in the test with Candida albicans and -4.95% in the test on Cryptococcus neoformans.

`CC[N+](C)(CC)CCOC(=O)C(O)(c1ccccc1)C1CCCCC1.[Br-]` (configuration not stated) [OXYPHENONIUM BROMIDE]: the Inhibition in the test with Klebsiella pneumoniae is 20%; with Candida albicans, 2.42%; in the test on Cryptococcus neoformans, -6.44%.

Take `COc1cc(C[C@@H](CO)[C@H](CO)Cc2ccc(O)c(OC)c2)ccc1O` [(+)-SECOISOLARICIRESINOL]: the Inhibition came out at 5.83% with Klebsiella pneumoniae, 4.22% in the test with Candida albicans and 1.62% in the test on Cryptococcus neoformans.
